Paper PMC4336329 (PLoS ONE, 2015)
The whole screen tested about 310,000 compounds, of which about 14,000 (4.5%) showed an effect of 50% or more. Effects have a minus sign here. What follows is part of a selection rich in strong results, with near analogues and random picks from the rest.
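Also: peak tail current of the secondary pulse compared with the same well before compound.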

What follows are compounds tested against human ether-à-go-go-related gene (hERG) potassium channel (human, UniProt Q12809) (assay: primary screen, population patch clamp on CHO cells stably expressing hERG; higher = less effect of the substance).
human ether-à-go-go-related gene (hERG) potassium channel, sequence (Q12809 whole entry, looked up): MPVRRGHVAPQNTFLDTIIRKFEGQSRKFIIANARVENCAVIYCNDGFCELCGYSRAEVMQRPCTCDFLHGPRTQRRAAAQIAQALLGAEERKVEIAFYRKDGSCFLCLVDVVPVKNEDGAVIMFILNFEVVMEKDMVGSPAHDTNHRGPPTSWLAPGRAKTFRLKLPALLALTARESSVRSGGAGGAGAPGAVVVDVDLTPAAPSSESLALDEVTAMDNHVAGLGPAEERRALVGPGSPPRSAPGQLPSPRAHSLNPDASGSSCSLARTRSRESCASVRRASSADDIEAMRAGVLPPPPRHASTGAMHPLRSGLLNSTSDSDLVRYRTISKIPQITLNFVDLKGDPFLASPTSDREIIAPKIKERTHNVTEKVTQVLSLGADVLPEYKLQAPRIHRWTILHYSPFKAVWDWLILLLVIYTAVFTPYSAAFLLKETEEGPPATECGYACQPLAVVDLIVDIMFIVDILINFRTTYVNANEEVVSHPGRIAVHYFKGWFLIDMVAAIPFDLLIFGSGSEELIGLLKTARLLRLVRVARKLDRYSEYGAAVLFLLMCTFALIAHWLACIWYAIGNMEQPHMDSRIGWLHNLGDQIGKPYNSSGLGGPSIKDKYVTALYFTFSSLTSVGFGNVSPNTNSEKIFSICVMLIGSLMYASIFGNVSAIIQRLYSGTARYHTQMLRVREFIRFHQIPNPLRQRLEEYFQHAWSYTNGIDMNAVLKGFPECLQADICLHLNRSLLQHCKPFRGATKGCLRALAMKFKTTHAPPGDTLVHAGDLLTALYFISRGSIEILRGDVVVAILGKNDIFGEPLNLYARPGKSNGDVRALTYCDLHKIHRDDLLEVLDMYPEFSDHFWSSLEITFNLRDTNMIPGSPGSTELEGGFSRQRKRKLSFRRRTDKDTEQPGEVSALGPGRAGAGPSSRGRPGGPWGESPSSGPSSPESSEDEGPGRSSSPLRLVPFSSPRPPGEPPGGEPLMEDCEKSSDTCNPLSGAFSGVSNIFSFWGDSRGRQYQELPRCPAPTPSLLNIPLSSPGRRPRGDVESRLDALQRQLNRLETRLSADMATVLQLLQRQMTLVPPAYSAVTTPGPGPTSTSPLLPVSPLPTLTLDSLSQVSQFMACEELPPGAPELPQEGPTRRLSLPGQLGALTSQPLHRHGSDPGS
In the case of `Br.Cn1c(=N)n(CC(=O)c2cccs2)c2ccccc21`, the “hERG current change (%, negative = inhibition) at 10uM” value is reported as -0.146%.
With `CCN(CC)S(=O)(=O)c1ccc(C(=O)NCCc2ccccn2)cc1` the “hERG current change (%, negative = inhibition) at 10uM” value was 10.8%.
With `O=C(c1ccc2c(c1)OCO2)N1CCN(c2ccc(F)cc2)CC1` the “hERG current change (%, negative = inhibition) at 10uM” value was -30.4%.
`CC(NCc1ccco1)C(=O)N1CCc2ccccc2C1.Cl` (centres unmarked) was tested, and the “hERG current change (%, negative = inhibition) at 10uM” value was 14%.
For `CCn1c(NN=O)nc2ccccc21`, the “hERG current change (%, negative = inhibition) at 10uM” value was 15.6%.
With `Cc1nc(NC(=O)c2ccccc2)sc1-c1csc(NCCc2ccccc2)n1` the “hERG current change (%, negative = inhibition) at 10uM” value was 12%.
With `Cc1ccc(C)c(NC(=S)N2CCCCCC2)c1` the “hERG current change (%, negative = inhibition) at 10uM” value was 0.578%.
In the case of `O=C(c1ccc(Br)cc1)N1CCN(Cc2ccccc2)CC1`, the “hERG current change (%, negative = inhibition) at 10uM” value is reported as -52.2%.
For `Fc1ccc(C2c3[nH]c4ccccc4c3CCN2Cc2cccn2-c2ncccn2)cc1` (centres unmarked), the “hERG current change (%, negative = inhibition) at 10uM” value was -52.2%.
For `COc1ccccc1NC(=O)c1ccccc1NS(C)(=O)=O`, the “hERG current change (%, negative = inhibition) at 10uM” value was -1.12%.
For `COCCCN=Cc1c(-c2ccccc2)[nH]n(-c2nc3ccccc3s2)c1=O`, the “hERG current change (%, negative = inhibition) at 10uM” value was -75.1%.
`CN(C)CCNC(=O)c1ccccc1-c1ccccc1` was tested, and the “hERG current change (%, negative = inhibition) at 10uM” value was -1.88%.
For `C/C(=N\NC(=O)CNc1cccc2ccccc12)c1ccc(Br)s1`, the “hERG current change (%, negative = inhibition) at 10uM” value was 6.57%.
For `O=C(NCc1ccccc1)c1ccco1`, the “hERG current change (%, negative = inhibition) at 10uM” value was 2.34%.
In the case of `CC(NCc1ccc(S(N)(=O)=O)cc1)C(=O)Nc1ccc([N+](=O)[O-])cc1Cl` (centres unmarked), the “hERG current change (%, negative = inhibition) at 10uM” value is reported as -50.5%.
In the case of `Oc1c(Br)cc(Br)cc1CN1CCN(Cc2ccccc2)CC1`, the “hERG current change (%, negative = inhibition) at 10uM” value is reported as -3.14%.
For `COc1cc(/C=N\NC(=O)c2ccc(C)nc2)ccc1OC(=O)c1cccc(F)c1`, the “hERG current change (%, negative = inhibition) at 10uM” value was -8.51%.
In the case of `CCCn1c(=O)c(C(=O)Nc2ccccc2C(=O)OC)c(O)c2ccccc21`, the “hERG current change (%, negative = inhibition) at 10uM” value is reported as 5.91%.
`Cc1cc(C(=O)OCC(=O)NC2CCCCC2)c(C)o1` was tested, and the “hERG current change (%, negative = inhibition) at 10uM” value was 9.12%.
`CC(=O)N1CCC2(CC1)C/C(=N\NC(=S)Nc1ccc(C)cc1)c1cc(O)ccc1O2` was tested, and the “hERG current change (%, negative = inhibition) at 10uM” value was -70.8%.
For `Cc1cccn2c(=O)c3cc(C(N)=S)c(=N)n(CCCOC(C)C)c3nc12`, the “hERG current change (%, negative = inhibition) at 10uM” value was -78.2%.
With `COc1cccc(NC(=O)c2cc([N+](=O)[O-])ccc2N2CCN(C)CC2)c1` the “hERG current change (%, negative = inhibition) at 10uM” value was -57.7%.
`N/C(=N\OC(=O)COc1ccc(Br)cc1)c1cccnc1` was tested, and the “hERG current change (%, negative = inhibition) at 10uM” value was -3.21%.
With `Cc1oc(-c2ccc(Cl)cc2)nc1CN1CCC(C(=O)NCCCN2CCOCC2)CC1` the “hERG current change (%, negative = inhibition) at 10uM” value was -26.5%.
`COc1cccc(C(=O)Cn2c(Br)nc3c2c(=O)n(C)c(=O)n3C)c1` was tested, and the “hERG current change (%, negative = inhibition) at 10uM” value was -13.1%.
`O=C(Cc1ccccn1)c1ccccc1` was tested, and the “hERG current change (%, negative = inhibition) at 10uM” value was 30.3%.
With `CC(C)[C@H](NC(=O)c1ccco1)C(=O)OCC(=O)N1CC(=O)Nc2ccccc21` the “hERG current change (%, negative = inhibition) at 10uM” value was 13.3%.
In the case of `COc1ccc(-c2ccnc3nc(-n4cccc4)nn23)cc1`, the “hERG current change (%, negative = inhibition) at 10uM” value is reported as -14.7%.
In the case of `O=C(O)c1ccc(NS(=O)(=O)c2ccc(N3CCCC3)c([N+](=O)[O-])c2)cc1`, the “hERG current change (%, negative = inhibition) at 10uM” value is reported as 11.3%.
For `CCn1c(COc2ccccc2)nnc1SCC(=O)Nc1ccc2c(c1)OCCO2`, the “hERG current change (%, negative = inhibition) at 10uM” value was -6.9%.
With `COc1c(C)cc(C(=O)C2CCCN(C3CCOCC3)C2)cc1C` (centres unmarked) the “hERG current change (%, negative = inhibition) at 10uM” value was -15.2%.
With `COc1ccc(/C(O)=C2/C(=O)C(=O)N(CC3CCCO3)C2c2ccc(OC)c(OC)c2)cc1` (centres unmarked) the “hERG current change (%, negative = inhibition) at 10uM” value was 1.45%.
With `Cc1ccc(C(=O)N2CCN(C)CC2)cc1S(=O)(=O)N1CCCCCC1` the “hERG current change (%, negative = inhibition) at 10uM” value was -25.9%.
`O=[N+]([O-])c1ccccc1S(=O)(=O)N1CCN(C2CCCC2)CC1` was tested, and the “hERG current change (%, negative = inhibition) at 10uM” value was 0.58%.
`Cc1ccc2c(CN3CCOCC3)cc(=O)oc2c1` was tested, and the “hERG current change (%, negative = inhibition) at 10uM” value was -27.6%.
`CC(=O)Nc1ccc(NC(=O)Nc2ccccc2)cc1` was tested, and the “hERG current change (%, negative = inhibition) at 10uM” value was 10.5%.
`Cc1ccc(S(=O)(=O)NCCNC(=O)c2ccccc2)cc1` was tested, and the “hERG current change (%, negative = inhibition) at 10uM” value was 12.4%.
For `Oc1c(C(c2cccs2)N2CCN(c3ccccc3)CC2)sc2ncnn12` (centres unmarked), the “hERG current change (%, negative = inhibition) at 10uM” value was -33.6%.
`COc1ccc(OCc2cc(C(=O)NCC(C)(C)N3CCOCC3)no2)c(Cl)c1` was tested, and the “hERG current change (%, negative = inhibition) at 10uM” value was -31.8%.
For `O=C1CN(C(=O)CSc2nnc(Nc3ccccc3)s2)c2ccccc2N1`, the “hERG current change (%, negative = inhibition) at 10uM” value was 0.255%.
For `CC(C)(C)CN1CCC(n2nccc2NC(=O)c2ccccc2Cl)CC1`, the “hERG current change (%, negative = inhibition) at 10uM” value was -20.3%.
For `CSCC[C@H](NC(=O)Nc1ccc(S(N)(=O)=O)cc1)C(=O)O`, the “hERG current change (%, negative = inhibition) at 10uM” value was 9.48%.
In the case of `Cc1ccc(NC(=O)/C=N/OCC(=O)NCc2ccccc2Cl)cc1`, the “hERG current change (%, negative = inhibition) at 10uM” value is reported as 2.92%.
With `CS(=O)(=O)c1cccc(C(=O)NCc2ccc(F)cc2)c1` the “hERG current change (%, negative = inhibition) at 10uM” value was 0.5%.
In the case of `[S-]C(=Nc1ccc(Cl)cc1)N[n+]1ccccc1`, the “hERG current change (%, negative = inhibition) at 10uM” value is reported as 1.12%.
For `CN1c2ccccc2Oc2nnc(N3CCN(Cc4ccccc4)CC3)cc21`, the “hERG current change (%, negative = inhibition) at 10uM” value was -78%.
For `CCOC(=O)c1c(NC(=O)CN(C)C)sc(C(=O)N(CC)CC)c1C.O=C(O)C(=O)O`, the “hERG current change (%, negative = inhibition) at 10uM” value was -17.6%.
